According to PubChem BioAssay AID1159580 (chemical genetic matrix, 2015):
Among all 5,500 compounds or so, about 2,000 (36%) were called active. Another 18% or so got no clear call; they are omitted. Rule as the data show it: active = normalized growth mostly below about 0.91 (no sharp cut-off); inconclusive = no clear call, values can overlap the other calls; inactive = mostly above about 0.92. This is one part of the list.

Experiment: chemical genetic growth profiling, strain panel (AID 1159580);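 also: tested at 20 µM; growth read once vehicle control cultures reached saturation at 30 °C; 1 = growth at the plate median or of vehicle wells; lower values mean less growth of the strain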
Details: growth OD

Measured: normalized growth

O=C(Cn1ccnc1[N+](=O)[O-])NCCO
inactive: S. cerevisiae deletion strains, locus YJR075W, strain HOC1, stronger effect = lower value 1 | S. cerevisiae deletion strains, locus YKL009W, strain mrt4, stronger effect = lower value 1.03 | S. cerevisiae deletion strains, locus YKL068W, stronger effect = lower value 1.02 | S. cerevisiae deletion strains, locus YKL085W, strain MDH1 (second series), stronger effect = lower value 1.03 | S. cerevisiae deletion strains, locus YKL085W, strain MDH1, stronger effect = lower value 1.03 | S. cerevisiae deletion strains, locus YKL160W, strain elf1, stronger effect = lower value 1.02 | S. cerevisiae deletion strains, locus YKL190W, strain CNB1, stronger effect = lower value 1.01 | S. cerevisiae deletion strains, locus YKR001C, strain vps1, stronger effect = lower value 1.01 | S. cerevisiae deletion strains, locus YKR026C, strain gcn3, stronger effect = lower value 1.01 | S. cerevisiae deletion strains, locus YKR091W, strain srl3, stronger effect = lower value 1.01 | S. cerevisiae deletion strains, locus YLL001W, strain dnm1, stronger effect = lower value 1.01 | S. cerevisiae deletion strains, locus YLL026W, stronger effect = lower value 1.01 | S. cerevisiae deletion strains, locus YLL041C, strain sdh2, stronger effect = lower value 1.01 | S. cerevisiae deletion strains, locus YLR027C, strain aat2, stronger effect = lower value 1.01 | S. cerevisiae deletion strains, locus YLR039C, strain RIC1, stronger effect = lower value 1.08 | S. cerevisiae deletion strains, locus YLR058C, strain SHM2, stronger effect = lower value 1.01 | S. cerevisiae deletion strains, locus YLR102C, strain apc9, stronger effect = lower value 1.01 | S. cerevisiae deletion strains, locus YLR113W, strain HOG1, stronger effect = lower value 0.988 | S. cerevisiae deletion strains, locus YLR221C, strain rsa3, stronger effect = lower value 1.02 | S. cerevisiae deletion strains, locus YLR258W, strain gsy2, stronger effect = lower value 1.02 | S. cerevisiae deletion strains, locus YLR262C, strain YPT6 (second series), stronger effect = lower value 1.02 | S. cerevisiae deletion strains, locus YLR262C, strain YPT6, stronger effect = lower value 1.07 | S. cerevisiae deletion strains, locus YLR268W, strain sec22, stronger effect = lower value 0.981 | S. cerevisiae deletion strains, locus YLR320W, strain mms22, stronger effect = lower value 1.03 | S. cerevisiae deletion strains, locus YLR330W, strain CHS5, stronger effect = lower value 1 | S. cerevisiae deletion strains, locus YLR342W, strain FKS1 (second series), stronger effect = lower value 1.08 | S. cerevisiae deletion strains, locus YLR342W, strain FKS1, stronger effect = lower value 1.02 | S. cerevisiae deletion strains, locus YLR357W, strain rsc2, stronger effect = lower value 1.01 | S. cerevisiae deletion strains, locus YLR370C, strain arc18, stronger effect = lower value 1.02 | S. cerevisiae deletion strains, locus YLR371W, strain rom2, stronger effect = lower value 1.01 | S. cerevisiae deletion strains, locus YLR384C, strain iki3, stronger effect = lower value 1.03 | S. cerevisiae deletion strains, locus YLR418C, strain cdc73, stronger effect = lower value 0.95 | S. cerevisiae deletion strains, locus YML016C, strain PPZ1, stronger effect = lower value 1 | S. cerevisiae deletion strains, locus YML032C, strain rad52, stronger effect = lower value 1.02 | S. cerevisiae deletion strains, locus YML120C, strain ndi1, stronger effect = lower value 1 | S. cerevisiae deletion strains, locus YML124C, strain tub3, stronger effect = lower value 1 | S. cerevisiae deletion strains, locus YMR058W, strain fet3, stronger effect = lower value 1.01 | S. cerevisiae deletion strains, locus YMR078C, strain ctf18, stronger effect = lower value 1.01 | S. cerevisiae deletion strains, locus YMR125W, strain sto1, stronger effect = lower value 1.02 | S. cerevisiae deletion strains, locus YMR129W, stronger effect = lower value 1.02 | S. cerevisiae deletion strains, locus YMR205C, strain PFK2, stronger effect = lower value 1.03 | S. cerevisiae deletion strains, locus YMR223W, strain ubp8, stronger effect = lower value 1.02 | S. cerevisiae deletion strains, locus YMR231W, strain pep5, stronger effect = lower value 1.02 | S. cerevisiae deletion strains, locus YMR263W, strain SAP30, stronger effect = lower value 0.993 | S. cerevisiae deletion strains, locus YMR307W, strain GAS1, stronger effect = lower value 1.04 | S. cerevisiae deletion strains, locus YNL067W, strain RPL9B, stronger effect = lower value 0.988 | S. cerevisiae deletion strains, locus YNL071W, strain lat1, stronger effect = lower value 1 | S. cerevisiae deletion strains, locus YNL128W, strain TEP1, stronger effect = lower value 0.991 | S. cerevisiae deletion strains, locus YNL153C, strain GIM3, stronger effect = lower value 0.97 | S. cerevisiae deletion strains, locus YNL183C, strain NPR1, stronger effect = lower value 0.955 | S. cerevisiae deletion strains, locus YNL209W, strain ssb2, stronger effect = lower value 1.02 | S. cerevisiae deletion strains, locus YNL233W, strain BNI4, stronger effect = lower value 1 | S. cerevisiae deletion strains, locus YNL248C, strain rpa49, stronger effect = lower value 1.01 | S. cerevisiae deletion strains, locus YNL250W, strain rad50, stronger effect = lower value 0.99 | S. cerevisiae deletion strains, locus YNL271C, strain bni1, stronger effect = lower value 0.999 | S. cerevisiae deletion strains, locus YNL298W, strain CLA4, stronger effect = lower value 1.01 | S. cerevisiae deletion strains, locus YNL307C, strain MCK1, stronger effect = lower value 1.03 | S. cerevisiae deletion strains, locus YNL322C, strain KRE1 (second series), stronger effect = lower value 1.02 | S. cerevisiae deletion strains, locus YNL322C, strain KRE1, stronger effect = lower value 1.01 | S. cerevisiae deletion strains, locus YNR049C, strain mso1, stronger effect = lower value 1.01 | S. cerevisiae deletion strains, locus YNR052C, strain pop2, stronger effect = lower value 1.01 | S. cerevisiae deletion strains, locus YOL006C, strain TOP1, stronger effect = lower value 1.06 | S. cerevisiae deletion strains, locus YOL012C, strain htz1 0.906 | S. cerevisiae deletion strains, locus YOL147C, strain pex11, stronger effect = lower value 1.01 | S. cerevisiae deletion strains, locus YOR001W, strain rrp6, stronger effect = lower value 1.02 | S. cerevisiae deletion strains, locus YOR061W, strain CKA2, stronger effect = lower value 1 | S. cerevisiae deletion strains, locus YOR069W, strain VPS5, stronger effect = lower value 1.01 | S. cerevisiae deletion strains, locus YOR070C, strain gyp1, stronger effect = lower value 1.03 | S. cerevisiae deletion strains, locus YOR080W, strain dia2, stronger effect = lower value 1.01 | S. cerevisiae deletion strains, locus YOR083W, strain WHI5, stronger effect = lower value 1.02 | S. cerevisiae deletion strains, locus YOR106W, strain vam3, stronger effect = lower value 1.02 | S. cerevisiae deletion strains, locus YOR136W, strain idh2, stronger effect = lower value 1.01 | S. cerevisiae deletion strains, locus YOR144C, strain elg1, stronger effect = lower value 1.01 | S. cerevisiae deletion strains, locus YOR184W, strain ser1, stronger effect = lower value 1.05 | S. cerevisiae deletion strains, locus YOR231W, strain MKK1, stronger effect = lower value 0.986 | S. cerevisiae deletion strains, locus YOR265W, strain rbl2, stronger effect = lower value 1.03 | S. cerevisiae deletion strains, locus YOR270C, strain vph1, stronger effect = lower value 1.03 | S. cerevisiae deletion strains, locus YOR290C, strain snf2, stronger effect = lower value 1.01 | S. cerevisiae deletion strains, locus YOR316C, strain cot1, stronger effect = lower value 1 | S. cerevisiae deletion strains, locus YPL051W, strain arl3, stronger effect = lower value 1.02 | S. cerevisiae deletion strains, locus YPL055C, strain LGE1, stronger effect = lower value 0.955 | S. cerevisiae deletion strains, locus YPL078C, strain atp4, stronger effect = lower value 1.01 | S. cerevisiae deletion strains, locus YPL106C, strain sse1, stronger effect = lower value 1.02 | S. cerevisiae deletion strains, locus YPL240C, strain hsp82, stronger effect = lower value 1.01 | S. cerevisiae deletion strains, locus YPL241C, strain CIN2, stronger effect = lower value 1.01 | S. cerevisiae deletion strains, locus YPL256C, strain CLN2, stronger effect = lower value 0.977 | S. cerevisiae deletion strains, locus YPR119W, strain clb2, stronger effect = lower value 1.01 | S. cerevisiae deletion strains, locus YPR141C, strain kar3, stronger effect = lower value 1.01 | S. cerevisiae deletion strains, locus YPR163C, strain tif3, stronger effect = lower value 1.01 | S. cerevisiae deletion strains, locus YPR167C, strain met16, stronger effect = lower value 1.02 | S. cerevisiae deletion strains, strain wtn01, stronger effect = lower value 1 | S. cerevisiae strains, strain wild type, stronger effect = lower value 1.01
